Assay results: PubChem BioAssay (NCI)
This is part of a sample that, as a whole, favours compounds with a hit. Of some 83,000 tested, about 20% had one in any assay.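 Testing used 96-well plates and a 48-hour single-concentration exposure. Example: -40 means 40% of the starting cells died.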 Unmarked numbers belong to inactive results. Activity calls are given as the source filed them. How the source made its calls: active means growth percent below 10; inactive means the rest.

What was measured:
Assay in all cases: NCI-60 one-dose screen, 48 h (100 = growth as untreated, 0 = no growth, -100 = all killed)
Details in all cases: 10 µM unless noted
NCI-H23 lung = test system: NCI-H23 lung
NCI-H226 lung = test system: NCI-H226 lung
NCI-H322M lung = test system: NCI-H322M lung
HOP-62 NSCLC = test system: HOP-62 NSCLC
NCI-H460 lung = test system: NCI-H460 lung
HOP-92 NSCLC = test system: HOP-92 NSCLC
NCI-H522 lung = test system: NCI-H522 lung
786-0 renal = test system: 786-0 renal
COLO 205 colon = test system: COLO 205 colon
DU-145 prostate = test system: DU-145 prostate
K-562 leukemia = test system: K-562 leukemia
MALME-3M melanoma = test system: MALME-3M melanoma
RXF 393 renal = test system: RXF 393 renal
SF-268 CNS = test system: SF-268 CNS
SF-295 CNS = test system: SF-295 CNS
SF-539 CNS = test system: SF-539 CNS
UACC-257 melanoma = test system: UACC-257 melanoma
M14 melanoma = test system: M14 melanoma
MDA-MB-231 breast = test system: MDA-MB-231 breast
A549/ATCC NSCLC = test system: A549/ATCC NSCLC

Structure (SMILES) | growth (NCI-H23 lung) | growth (NCI-H226 lung) | growth (NCI-H322M lung) | growth (HOP-62 NSCLC) | growth (NCI-H460 lung) | growth (HOP-92 NSCLC) | growth (NCI-H522 lung) | growth (786-0 renal) | growth (COLO 205 colon) | growth (DU-145 prostate) | growth (K-562 leukemia) | growth (MALME-3M melanoma) | growth (RXF 393 renal) | growth (SF-268 CNS) | growth (SF-295 CNS) | growth (SF-539 CNS) | growth (UACC-257 melanoma) | growth (M14 melanoma) | growth (MDA-MB-231 breast) | growth (A549/ATCC NSCLC)
CN(Cc1ccccc1)c1ccc(SC#N)cc1 | 89.8% | 111% | 94.7% | 108% | 86.6% | 59.7% | 45.5% | 79.4% | 66.4% | 103% | 31.8% | 82.4% | 68.3% | 85% | 95.4% | 87.7% | 102% | 84% | – | –
CCCCCCCCCCCCCCCCCC1=NCCCN1CCO | 106% | 103% | 101% | 90.7% | 105% | 95.5% | 103% | 104% | 108% | 108% | 100% | 97.4% | 124% | 98.9% | 96% | 103% | 96.1% | 99.7% | 87.8% | –
Cc1cc(C(N)=O)cc(C)c1C(=O)OCCCl | 104% | 105% | 97.2% | 93.9% | 101% | 90.1% | 101% | 100% | 111% | 99.2% | 93.6% | 101% | 117% | 95% | 99.7% | 101% | – | 108% | 105% | –
Oc1cc(Cl)ccc1Cc1ccc(Cl)cc1O | 20.6% | 96.6% | 97% | 60.5% | 46% | -14.4% (active) | 33.8% | 92.8% | – | 90% | 37.2% | 32.9% | 73.8% | 65.2% | 32.3% | 56.3% | 58.7% | – | 59.7% | 73.7%
CCOc1ccc(C(CN2CCOCC2)C(C)=O)cc1OC (configuration not stated) | 98.9% | 98.9% | 117% | 104% | 108% | 102% | -51.6% (active) | 63.7% | 58% | – | 45.5% | 84% | 85.8% | 105% | 102% | 89.6% | 90% | 93.8% | 94.6% | 101%
O=C1C=Cc2ccccc2/C1=C/c1nc(-c2ccccc2)oc1O | 82.1% | 73% | 90.6% | 88.1% | 98.5% | 103% | 90.3% | 107% | 87.5% | – | 96.8% | 74.4% | 101% | 84.8% | 101% | 87.7% | 105% | 93.5% | 73.6% | 107%
c1ccc2sc(SSN3CC4CCC(CC4)C3)nc2c1 | 107% | 100% | 96% | 119% | 115% | 110% | 28.9% | 129% | 128% | 128% | 91.8% | 101% | -29.5% (active) | 122% | 108% | 94.9% | 120% | 110% | 101% | –
CCCCCCCCCCCCSC(=N)N | 87.4% | 107% | 68.7% | 58.3% | -28% (active) | -22.4% (active) | 88.5% | -37.7% (active) | -95.1% (active) | 42.8% | -40.8% (active) | – | 21.5% | 67.8% | – | 74.9% | 14% | -5.2% (active) | -30.1% (active) | 40.9%
CCOC(=O)C1(C)CCCC1N (configuration not stated) | 102% | 99.1% | 101% | 109% | 109% | -14.2% (active) | 102% | 103% | 131% | 108% | 101% | 101% | 104% | 92.4% | 105% | 103% | 113% | 106% | 97% | –
